PubChem BioAssay (Tox21)
Inconclusive results are not listed. Unmarked numbers belong to inactive results. Activity calls are given as the source filed them. Calls come from the whole dose curve; as a rule, active = well fitted curve in the direction sought with a large enough effect in the repeat runs; inconclusive = weak or mixed curves; inactive = no such curve, though single readings can be large; an effect the other way counts as inactive or inconclusive.

Experiment: qHTS RealTime-Glo MT Cell Viability Assay in HepG2 cells - 32 hour (AID 1224877); note: nearly all actives have a fitted effect of over 55% in size
Settings: RealTime-Glo luminescence; series mostly up to 76.8 µM; activity change, negative = cytotoxic: at the top concentration
Summary of the method: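 HepG2 cells (600/well) were dispensed with RealTime-Glo reagents, incubated 5 h at 37 °C, then treated with compounds in DMSO for up to 40 h. Nonlytic NanoLuc luminescence reflecting viable cells was read at each stated time point.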
% is set by controls: 0 for no effect and ±100 for the full control effect; potency is the fitted concentration of half-maximal effect.

Compared with `CN(C)Cc1ccccc1O`, `CCCC(=O)OC(C)(C)Cc1ccccc1` is lower in “activity change, negative = cytotoxic” value: 1.76% for the first, -5.43% for the second.

Going from `CC(CCc1ccccc1)NCC(O)c1ccc(O)c(C(N)=O)c1` (stereo not drawn) to `CCCC(=O)OCCc1ccccc1`, the “activity change, negative = cytotoxic” value falls from 0.87% to -0.871%.

Going from `CC(C)CCOC(=O)/C=C/c1ccccc1` to `O=C(/C=C/c1ccccc1)OC/C=C/c1ccccc1`, the “activity change, negative = cytotoxic” value rises from 0.177% to 0.838%.

First: Cc1ccc(C(=O)O)cc1
Second: CC(=O)CC(=O)Nc1ccc(S(=O)(=O)O)cc1
The “activity change, negative = cytotoxic” value of the first is higher: 0.793% for the first, 0.278% for the second.

Compared with `Nc1ccc(Oc2ccc(Cl)cc2)cc1`, `O=c1c(O)c(-c2ccc(O)cc2O)oc2cc(O)cc(O)c12` is lower in “activity change, negative = cytotoxic” value: 0.006% for the first, -2.49% for the second.

Compared with `CCCCOC(=O)CC`, `CCC(=O)OC(=O)CC` is higher in “activity change, negative = cytotoxic” value: 0.636% for the first, 2.31% for the second.

Compared with `OCC(F)(F)F`, `OC/C=C/CO` is lower in “activity change, negative = cytotoxic” value: 0.116% for the first, -0.0832% for the second.

First: CCCCCCC1CCCC(=O)O1 (stereo not drawn)
Second: CCC(CC)C(C)CCOC(C)=O (stereo not drawn)
The “activity change, negative = cytotoxic” value of the first is higher: 0.403% for the first, -1.7% for the second.

Compared with `CC(C)(C)NSc1nc2ccccc2s1`, `O[C@@H]([C@H](O)[C@H](O)CBr)[C@H](O)CBr` is lower in “activity change, negative = cytotoxic” value: 1.39% for the first, -0.706% for the second.

In the case of `O=C(O)c1cc(O)c2ccccc2c1O`, the Potency is reported as 21.9 µM (active).

Compound `CC(C)(C)CC(C)(C)c1ccc(Nc2ccc(C(C)(C)CC(C)(C)C)cc2)cc1` has an activity change, negative = cytotoxic of 0.186% [at 6.97 µM].

Compared with `CC(C(=O)O)c1ccc2c(c1)[nH]c1ccc(Cl)cc12` (stereo not drawn), `Cc1ccc(C(C)C)cc2c(C)ccc1-2` is lower in “activity change, negative = cytotoxic” value: 3.09% [at 35.3 µM] for the first, 0.846% [at 35.3 µM] for the second.

Going from `Cc1c(C)c2c(c(C)c1OC(=O)c1cccnc1)CC[C@@](C)(CCC[C@H](C)CCC[C@H](C)CCCC(C)C)O2` to `CN1CCN2c3ccccc3Cc3ccccc3C2C1` (stereo not drawn), the “activity change, negative = cytotoxic” value falls from 3.73% [at 35.3 µM] to -11.4% [at 35.3 µM].

With `Nc1ccc(C(=O)O)c(O)c1` the “activity change, negative = cytotoxic” value was 3.34% [at 35.3 µM].

`C[C@@H](O)[C@H](N)C(=O)O` showed an activity change, negative = cytotoxic of -3.46% [at 15.8 µM].

Experiment: A CellTox Green Cytotoxicity Assay to monitor cytotoxicity in HepG2 cells - 24 hour (AID 1224878); note: nearly all actives have a fitted effect of over 45% in size
Settings: CellTox Green fluorescence; series mostly up to 76.8 µM; cytotoxicity: at the top concentration
Summary of the method: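 Cytotoxicity was tracked as dead-cell DNA fluorescence in HepG2 cells treated with test compounds at 37 C; each time-point value comes from one kinetic series spanning 0, 8, 16, 24, 32 and 40 h.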

Going from `CN(C)Cc1ccccc1O` to `CC(CO)Oc1ccccc1` (stereo not drawn), the “cytotoxicity” value falls from 12.5% to -0.56%.

Compared with `CC(CCc1ccccc1)NCC(O)c1ccc(O)c(C(N)=O)c1` (stereo not drawn), `CC(C)CCOC(=O)/C=C/c1ccccc1` is lower in “cytotoxicity” value: -5.4% for the first, -8.61% for the second.

Compared with `COC(C)=O`, `CCC(CC)C(C)CCOC(C)=O` (stereo not drawn) is higher in “cytotoxicity” value: -0.0233% for the first, 5.53% for the second.

First: CC1(C)CCC[C@]2(C)[C@H]3CC(=O)O[C@]3(C)CC[C@@H]12
Second: CC(C)(C)C1CCC(=O)CC1
The “cytotoxicity” value of the first is higher: 22.3% for the first, 7.92% for the second.

Going from `Nc1ccc(Oc2ccc(Cl)cc2)cc1` to `O=C(O)c1ccc2cc(C(=O)O)ccc2c1`, the “cytotoxicity” value falls from 5.42% to -4.23%.

Compared with `C=CCCC(=O)/C=C/C1C(C)=CCCC1(C)C` (stereo not drawn), `O=C(/C=C/c1ccccc1)OC/C=C/c1ccccc1` is lower in “cytotoxicity” value: 17.9% for the first, 2.04% for the second.

Going from `OCC(F)(F)F` to `OC/C=C/CO`, the “cytotoxicity” value falls from -1.35% to -2.32%.

First: CCCCCCC1CCCC(=O)O1 (stereo not drawn)
Second: CCC(=O)OC(=O)CC
The “cytotoxicity” value of the first is lower: -11.9% for the first, -9.52% for the second.

Going from `CC(C)(C)NSc1nc2ccccc2s1` to `CC(=O)CC(=O)Nc1ccc(S(=O)(=O)O)cc1`, the “cytotoxicity” value rises from -7.86% to -2%.

With `O[C@@H]([C@H](O)[C@H](O)CBr)[C@H](O)CBr` the “cytotoxicity” value was -1.18%.

Going from `C#C[C@]1(O)CC[C@H]2[C@@H]3[C@H](C)CC4=C(CCC(=O)C4)[C@H]3CC[C@@]21C` to `CC(=O)Oc1cc2c(s1)CCN(C(C(=O)C1CC1)c1ccccc1F)C2` (stereo not drawn), the “cytotoxicity” value falls from 4.02% [at 35.3 µM] to -18.5% [at 35.3 µM].

Compared with `CC(C(=O)O)c1ccc2c(c1)[nH]c1ccc(Cl)cc12` (stereo not drawn), `Cc1ccc(C(C)C)cc2c(C)ccc1-2` is lower in “cytotoxicity” value: -5.45% [at 35.3 µM] for the first, -6.55% [at 35.3 µM] for the second.

Compared with `Cc1cccc(C)c1NC(=O)c1ccc(N)cc1`, `Cc1c(C)c2c(c(C)c1OC(=O)c1cccnc1)CC[C@@](C)(CCC[C@H](C)CCC[C@H](C)CCCC(C)C)O2` is lower in “cytotoxicity” value: -1.86% [at 35.3 µM] for the first, -18.7% [at 35.3 µM] for the second.

For `CCCC(=O)OCCc1ccccc1`, the Potency was 43.6 µM (active).
In the case of `O=C(O)c1cc(O)c2ccccc2c1O`, the Potency is reported as 43.6 µM (active).
With `COc1cc2nc(N3CCN(C(=O)c4ccco4)CC3)nc(N)c2cc1OC` the Potency was 7.37 µM (active).
In the case of `C=Cc1cccc(C)c1`, the Potency is reported as “inactive”.
For `Oc1ccccc1O`, the Potency was “inactive”.

In the case of `CC(C)(C)CC(C)(C)c1ccc(Nc2ccc(C(C)(C)CC(C)(C)C)cc2)cc1`, the cytotoxicity is reported as 4.45% [at 6.97 µM].

For `C[C@@H](O)[C@H](N)C(=O)O`, the cytotoxicity was 5.91% [at 15.8 µM].
